From PubChem BioAssay AID588726 (The Scripps Research Institute Molecular Screening Center, 2011) come the findings set out here.

About 8,200 (2.3%) of roughly 360,000 compounds were called active. Rule as the data show it: active = inhibition above about 27%; inactive = the rest. What follows is part of a selection rich in actives, with near analogues and random picks from the rest.

For the test, the target named is Fructose-bisphosphate aldolase (Mycobacterium tuberculosis (strain ATCC 25618 / H37Rv)) (UniProt P9WQA3). Kind of test: M. tuberculosis aldolase activity blockers – biochemical, fluorescence, strain H37Rv, primary screen (AID 588726).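 Also: 0% = vehicle and 100% = reference inhibitor.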 Particulars: purified M. tuberculosis FBA, fluorescence read-out, at 1 µM, active compounds read high.
Sequence of Fructose-bisphosphate aldolase (Mycobacterium tuberculosis (strain ATCC 25618 / H37Rv)) (P9WQA3 whole entry, looked up): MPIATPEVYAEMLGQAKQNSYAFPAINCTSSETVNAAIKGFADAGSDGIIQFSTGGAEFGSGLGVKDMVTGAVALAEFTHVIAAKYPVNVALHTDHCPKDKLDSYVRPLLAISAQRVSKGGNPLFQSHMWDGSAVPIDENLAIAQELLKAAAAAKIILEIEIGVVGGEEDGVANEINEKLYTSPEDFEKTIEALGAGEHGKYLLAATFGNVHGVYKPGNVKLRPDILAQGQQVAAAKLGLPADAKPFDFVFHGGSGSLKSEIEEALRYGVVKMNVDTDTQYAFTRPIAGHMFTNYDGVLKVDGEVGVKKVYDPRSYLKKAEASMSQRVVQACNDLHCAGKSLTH
Regarding `O=C(COc1ccc2c3c(c(=O)oc2c1)CCCC3)NCC(O)c1ccccc1` (stereo unspecified), the inhibition was 15.8% (inactive). Then `O=C(CCNC(=O)c1ccccc1)NN=Cc1ccc(Br)o1`, with 0.48% (inactive). The value for `COc1cccc(NS(=O)(=O)c2ccc(-c3coc(C)n3)cc2)c1` was -2.5% (inactive); that for `CN(C)Cc1c(O)ccc2c(=O)c(-c3ccccc3Cl)coc12` was 96.3% (active); that for `CSc1ccc(/C=N/N2CCN(Cc3ccccc3Cl)CC2)cc1` was -4.01% (inactive). The value for `CC(C)CCNC(=O)CC1C(=O)N(Cc2ccccc2)C(C)c2nc3ccccc3n21` (stereo unspecified) was -2.2% (inactive); that for `CC(=O)c1cccc(NC(=O)C2CCCN(S(=O)(=O)c3cccc4nonc34)C2)c1` (stereo unspecified) was 5.88% (inactive). For the compound `O=C(Nc1c(Cl)cccc1Cl)C1CCC1`, the inhibition was 5.25% (inactive).

For the compound `CCOC(=O)c1cc2cc(-c3c(C(=O)OCC)oc4cc(O)cc(O)c4c3=O)ccc2o1`, the inhibition was 0.2% (inactive). On to `CCC(=O)Nc1ccccc1C(=O)N1CCN(Cc2ccccc2)CC1`, for which the inhibition is 1.09% (inactive). Then `Cc1nonc1OCCn1nnnc1N`, with -0.1% (inactive). In the case of `O=C(OCC(=O)N1CCc2ccccc21)c1ccc([N+](=O)[O-])cc1`, the inhibition was -3.08% (inactive).

Take `Cc1cc(C(C)(C)C)cc(S(=O)(=O)Nc2ccc(C(=O)O)cc2)c1C`: the inhibition was -1.68% (inactive). Then `Cc1cccc(NC(=O)c2sc3nc(N4CCOCC4)c4c(c3c2N)CCCC4)c1`, with 39.1% (active).

For the compound `Cc1ccccc1NC(=O)c1ccc(COc2ccc3c(C)cc(=O)oc3c2)cc1`, the inhibition was 11.9% (inactive). The value for `COc1ccccc1OCC(=O)OCc1cc(-c2ccco2)on1` was 2.93% (inactive); that for `CC(C)Cn1c(N)c(C(=O)COC(=O)C2CCCN2C(=O)c2cccs2)c(=O)n(C)c1=O` (stereo unspecified) was 2.37% (inactive). For the compound `O=S(=O)(NCCSc1ccccn1)c1ccc(Cl)cc1`, the inhibition was -1.18% (inactive). On to `CCN(CC)C(=O)Oc1ccc(Br)cc1C(=O)Nc1ccc(F)c(Cl)c1`, for which the inhibition is -6.9% (inactive). Then `Cc1sc2ccccc2c1CNC[C@H]1O[C@@H](n2ccc(=O)[nH]c2=O)[C@H](O)[C@@H]1O`, with 1.01% (inactive). Consider `O=C(NNC(=O)c1ccco1)Nc1ccccc1`, for which the inhibition was -0.74% (inactive). Then `CCCCC(NC(=O)c1cccc(Br)c1)C(=O)O` (stereo unspecified), with 3.7% (inactive). Then `O=C(O)/C=C/c1cn(-c2ccccc2)nc1-c1cccs1`, with 57.3% (active); and `CCOC(=O)c1c(C)[nH]c(C(=O)COc2ccc3c(c2)OCO3)c1C`, with 6.18% (inactive); and `COc1ccc([C@H]2N[C@]3(CCCN(Cc4ccco4)C3=O)[C@H]3C(=O)N(C)C(=O)[C@@H]23)cc1`, with -1.27% (inactive).

For the compound `C=CCn1c(N)c(C(=O)OCC(C)C)c2nc3ccccc3nc21`, the inhibition was 88.6% (active).

For the compound `Cc1ccc(CNC(=O)c2ccccc2CCc2ccccc2)cc1`, the inhibition is -1.34% (inactive). As for `CCNc1nc(Oc2ccc(C(=O)OC)cc2)nc(N2CCOCC2)n1`, the inhibition was 0.39% (inactive).

On to `O=C(OC1CCOC1=O)c1ccc(-c2nc3ccccc3s2)s1` (stereo unspecified), for which the inhibition is 36.7% (active).

In the case of `Cc1cc(C)cc(Oc2c(C(F)(F)F)oc3cc(OCC(=O)O)ccc3c2=O)c1`, the inhibition is -1.51% (inactive). The value for `CC(=O)c1nn(-c2ccccc2)c(=Nc2ccccc2)cc1C` was 2.4% (inactive). For `COc1ccc(S(=O)(=O)N2CCC(C(=O)NCCC(=O)NCCc3cccc(F)c3)CC2)cc1`, the inhibition was 3.06% (inactive). The value for `COc1cc(C2C(C#N)=C(C)NC3=C2C(=O)CC(C)(C)C3)ccc1O` (stereo unspecified) was 0.13% (inactive). On to `COCCCn1c(CCC(=O)O)ccc1-c1ccc(F)cc1`, for which the inhibition is 50.6% (active). Then `COc1ccc(Br)c2c1C(=O)CC2`, with 2.69% (inactive); and `Cc1ccc2cc(C#N)c(NCCNC(=S)NCCCN3CCOCC3)nc2c1`, with 11.2% (inactive); and `COc1ccc2c(c1)OC(O)(C(F)(F)C(F)F)CC2=O` (stereo unspecified), with -0.78% (inactive). On to `Brc1cnc2ccccc2c1N1CCCCC1`, for which the inhibition is 51.2% (active). As for `O=C(NN1C(=O)C2C3C=CC(C3)C2C1=O)c1ccco1` (stereo unspecified), the inhibition was 8.04% (inactive). For `CC(C)N(C(=O)CSc1nc(COc2ccccc2)nc2ccccc12)C(C)C`, the inhibition was -0.47% (inactive). Then `COCC1CCN(C(=O)c2ccc3oc(Cc4ccccc4)nc3c2)C1` (stereo unspecified), with 2.73% (inactive); and `CCCc1cc(=O)oc2c(C)c(OCC(=O)NCc3ccccn3)ccc12`, with 0.52% (inactive). For `O=C1C(=O)N(c2ccccc2)C(c2ccccc2)C1c1ccccc1` (stereo unspecified), the inhibition is 53% (active).

Turning to `COc1ccc(-c2cc(C(=O)n3cnc4ccccc43)c3ccccc3n2)cc1`, the inhibition is 113% (active). Then `Cc1csc(/N=C/N(C)C)c1C#N`, with -1.13% (inactive); and `CCOC(=O)c1cc(C)nc(S(C)(=O)=O)c1C#N`, with 3.95% (inactive). The value for `CCSc1ccccc1C(=O)NCc1ccc(OC)cc1` was -3.44% (inactive); that for `COc1cccc2[nH]c(C(=O)NCCc3ccccc3)cc12` was 33.2% (active). With `O=C(NNC(=S)NC1CC2CCC1C2)c1ccc(Cl)cc1` (stereo unspecified), the inhibition is -1.27% (inactive). Then `Cc1cc(C(F)(F)F)c(C#N)c(SCC(=O)NC2CC2)n1`, with 1.94% (inactive); and `COc1ccccc1N1CCN(S(=O)(=O)CCNC(=O)c2ccc(OC(C)C)cc2)CC1`, with -0.15% (inactive). Turning to `CCSc1nc(=S)n(CC)c(C)c1C(C)=O`, the inhibition was -0.42% (inactive). Then `CN1c2ccc(C=O)c3c(C=O)ccc(c23)N(C)C1(C)C`, with 62.1% (active); and `COc1ccc(-c2cc(=O)oc3cc(OCC(=O)N(C)C4CCS(=O)(=O)C4)ccc23)cc1` (stereo unspecified), with 3.8% (inactive). Then `COC(=O)c1ccc(NC(=O)CSc2nncn2-c2cccnc2)cc1`, with 0.47% (inactive); and `O=C(O)c1n[nH]nc1-c1ccccc1`, with 113% (active).

Consider `O=C(NC1CCCCC1)c1ccc2c(=O)n(CC3CCCO3)c(=O)[nH]c2c1` (stereo unspecified), for which the inhibition is -9.09% (inactive).

In the case of `C=CCSc1nc(N)cc(=O)[nH]1`, the inhibition is 3.86% (inactive). Regarding `COc1cccc2oc(CCc3ccccc3)cc(=O)c12`, the inhibition was 33.4% (active). Regarding `Cc1cc(C(C)(C)C)oc1C(=O)N(CC(=O)NC1CCCC1)Cc1ccc(Cl)cc1`, the inhibition is 3.61% (inactive). Turning to `CCCCNC(=O)c1ccc(-n2c(=S)[nH]c3ccccc3c2=O)cc1`, the inhibition is -2.52% (inactive). For `CCOc1ccc(-c2noc(CCC(=O)NC3CCCC3)n2)cc1OC`, the inhibition was 1.23% (inactive). Consider `Cc1cc(-c2ccccc2)n2nc(C)c(-c3ccccc3)c2n1`, for which the inhibition was 4.02% (inactive). The value for `CCN(C(=O)COC(=O)CCC(=O)c1cccs1)C1CCCCC1` was 4.65% (inactive); that for `O=C1NC(=O)C(c2ccc(Cl)cc2)N1` (stereo unspecified) was 3.68% (inactive); that for `COc1ccc(C2CC(c3cccs3)=NN2C(=O)CSc2nnc(N)s2)cc1OC` (stereo unspecified) was 3.05% (inactive).

Regarding `CCOC(=O)c1c(-c2ccccc2)oc2ccc(OCC(N)=O)cc12`, the inhibition was 72.7% (active). The value for `O=C1c2ccccc2C(c2nc3ccccc3[nH]2)N1c1ccccc1` (stereo unspecified) was 0.93% (inactive); that for `COc1ccc(CNC(=O)COc2ccccc2C(=O)c2cnn(-c3ccccc3)c2)cc1OC` was 6.29% (inactive); that for `COc1ccc2c(c1)c(=Cc1ccc(N(C)C)cc1)c1cc(-c3ccccc3)[n+](C)n12` was -16.1% (inactive). The value for `CCOc1ccc(S(=O)(=O)NCCC(=O)NCC2CCCO2)cc1` (stereo unspecified) was -1.07% (inactive); that for `Cc1c(C)c2cc3c4c(oc3c(C)c2oc1=O)CCCC4` was 2.57% (inactive); that for `CCOC(=O)CSc1nnc(NC(=O)C2CC(=O)N(c3ccc(F)cc3)C2)s1` (stereo unspecified) was -1.95% (inactive). The value for `CCOC(=O)c1c(C)oc2cc(Br)c(OCC(N)=O)cc12` was 5.33% (inactive); that for `COCCN(CCOC)c1nc(N)c2c(N)nc3c(c2c1C#N)CC(=O)N3Cc1ccc(Cl)cc1` was 32.8% (active). As for `Brc1ccc(C2=CC(c3ccco3)n3ncnc3N2)cc1` (stereo unspecified), the inhibition was 31.5% (active). In the case of `O=C(COc1ccc(Cl)cc1)Nc1ccc2oc(=O)ccc2c1`, the inhibition was 2.76% (inactive). The value for `CC(OC(=O)c1ccccc1NCCO)C(=O)Nc1ccnn1C(C)C` (stereo unspecified) was 92% (active); that for `O=C(CCCN1C(=O)CSc2ncccc21)N1CCN(c2cccc(C(F)(F)F)c2)CC1` was 3.32% (inactive); that for `CCCCc1nc(NCc2ccccc2)c(C#N)c2c1CCCC2` was 0.15% (inactive).

On to `O=C1OCC2=C1C(c1ccccc1)CC(=O)N2c1cccc(F)c1` (stereo unspecified), for which the inhibition is -3.03% (inactive). The value for `CCn1nc(C)cc1C(=O)N1CCCC(C(=O)c2cccc(OC)c2)C1` (stereo unspecified) was -1.49% (inactive). Regarding `Cc1ccc(Cc2c(-c3ccccc3)nc3ccc(Cl)cn23)cc1`, the inhibition was -2.09% (inactive).

As for `CC1CC(NC(=O)/C(C#N)=C/c2ccc[nH]2)CC(C)(C)C1` (stereo unspecified), the inhibition was -0.18% (inactive). Then `Cc1nc(-c2ccccc2)sc1-c1nnc(C2CC2)o1`, with 18.1% (inactive). Regarding `N#Cc1ccc(OCc2nnc(-c3ccc([N+](=O)[O-])cc3)o2)cc1`, the inhibition was 0.59% (inactive). Then `O=C(CCS(=O)(=O)Cc1ccccc1F)NCCCN1CCCCC1`, with -1.06% (inactive); and `O=C(Nc1ccc2c(c1)OCCO2)C1CCCC1`, with -2.43% (inactive); and `Cc1ccc(-c2nc3ccccc3c(=O)n2-c2ccc(Br)cn2)cc1`, with 27.5% (active).

Regarding `CCOC(=O)CSc1nc2c(c(=O)n(Cc3ccccc3Cl)c(=O)n2C)n1C`, the inhibition was 88% (active). As to `Cc1ccc(C)c(C(O)c2ncc(-c3cccc4ccccc34)[nH]2)c1` (stereo unspecified), the inhibition was 23.2% (inactive).
